Source: PubChem BioAssay
This is a sample that favours compounds with a hit; in the whole collection about 4.1% have one here.
TWEAK Fn14 block = blocks TWEAK-Fn14 interaction in a reporter cell assay. TWEAK-stimulated Fn14 reporter cells, luciferase luminescence, 8 h. inhibition, % at 10 µM. hit rate 2% among 360,000. AID 1159606; in the data active = inhibition above about 50%
Peg3 prom inh = reduces Peg3 promoter-driven luciferase expression in HeLa; HeLa PEG-Prom luciferase reporter, luminescence, overnight; inhibition, % at 20 µM; hit rate 1.7% among 360,000;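 active = inhibition of at least 50% at 20 µM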
EBV LMP1 NFkB = inhibitors of Epstein-Barr LMP1-induced NF-kappaB reporter; LMP1-induced NF-kappaB luciferase reporter cells, luminescence; inhibition, % at 12.5 µM; hit rate 0.69% among 350,000; in the data active = inhibition above about 41%; inconclusive = no clear call, values can overlap the other calls;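 also: 0% = neutral control wells and 100% = reference inhibitor control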
TROY NFkB inh = TROY signaling inhibition | Q293 LMP1-TROYcd NF-kB luciferase reporter, 4 h | inhibition, % at 10 µM | hit rate 0.98% among 360,000 | AID 1347056;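 active = compounds whose plate-normalised and pattern-corrected inhibition of the luciferase reporter signal at the single screening dose is 50% or more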
Shn3 inh set2 = inhibitors of Schnurri-3 3'UTR reporter in osteoblasts | hit rate 0.52% among 360,000 | AID 588674 | inhibition, % at 12.5 µM | Clone20 osteoblast Shn3 3'UTR firefly luciferase, 24 h;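 active = mean inhibition of at least 75% with every replicate also reaching 75%; inconclusive = mean inhibition at least 75% but some replicate below; inactive = mean inhibition below 75%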;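 also: 0% = median of neutral control wells and 100% = pilot-screen positive control compound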
TRPM1 prom inh = MITF TRPM1 promoter inhibition in SK-MEL-5 cells; SK-MEL-5 TRPM1 promoter luciferase, 24 h; inhibition, % at 12.5 µM; hit rate 0.83% among 330,000; AID 488899;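 active = mean inhibition across replicates of 60% or more, whatever share of single replicates reaches that level; inconclusive = some that reach 60%, reason not given; inactive = mean inhibition across replicates below 60%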
The depositor's hits bear a star; ? = inconclusive; . = no result given.

SMILES	TWEAK Fn14 block	Peg3 prom inh	EBV LMP1 NFkB	TROY NFkB inh	Shn3 inh set2	TRPM1 prom inh
O=C(C/C=N/OCc1ccc(Cl)cc1)c1cnc(-c2ccccc2)s1	10	-3	0	38	-11	2
C[C@@]12C(=O)N(CC3CC3)CC(=O)N1[C@H](C1CC1)[C@@H]1C(=O)N(c3ccccc3)C(=O)[C@@H]12	-10	0	3	2	7	5
Cn1c(=O)[nH]c2nnc(-c3ccc(Cl)c(Cl)c3)nc2c1=O	57*	-52	12	4	-56	6
CCOn1c(=O)c(C)[n+]([O-])c2ccccc21	85*	3	-5	.	2	11
Cc1ccc(-c2n[nH]c(=S)n2/N=C/c2ccc(C)o2)cc1	-5	20	-2	-7	-5	4
COc1ccc(Cn2c(C)nc3c(c2=O)c2nc4ccccc4nc2n3Cc2ccco2)cc1	52*	34	13	9	62	?
O=C1C=C(N2CCOCC2)c2ccccc2C1=O	10	101*	12	12	97*	85*
CC1=Nn2c(nnc2-c2ccccc2Cl)SC1	6	-5	3	-8	-17	-1
Cc1nc(S/C(=C\c2ccc(-c3ccc(C(=O)O)c(Cl)c3)o2)C(=O)O)n[nH]1	-6	4	-5	-13	14	-7
COc1cccc(N2[C@@H](CC(C)=O)c3ccc(/C=C/C(C)=O)cc3S2(=O)=O)c1	22	100*	0	-5	31	34
NS(=O)(=O)c1ccc(NC(=O)c2ccc(S(=O)(=O)N3CCc4ccccc43)cc2)cc1	33	21	-1	6	19	15
N#Cc1cc2c(nc1SCC(N)=O)CCCCC2	-4	-217	3	-2	-34	-77
CN(C)S(=O)(=O)N1CCC(n2nccc2NC(=O)CCCc2ccccc2)CC1	-5	-4	-3	8	-1	-7
CN(C)c1ccc(/C=N/NC(=O)c2ccccn2)cc1	-14	9	37	31	13	13
Cc1ccc(NC(=O)c2ccc(CSc3nccc(C)n3)cc2)cc1	3	-42	6	-13	2	-17
COCCNC(=O)c1cccc(OC2CCN(Cc3cccc(SC)c3)CC2)c1	-11	17	8	-4	43	-1
CC(C)(C)c1cc(C(=O)N/N=C/c2ccc(F)cc2)n(-c2ccccc2)n1	-38	-12	-15	-33	5	-12
Cn1nnnc1Sc1ncnc2scc(-c3cc4ccccc4o3)c12	103*	100*	62*	76*	62	100*
O=C(O)CC/C(=C\c1ccc(N2CCOCC2)c([N+](=O)[O-])c1)c1nc2ccccc2s1	-11	3	2	33	3	-3
COc1ccccc1CNC(=O)C(NS(=O)(=O)c1cccc2nsnc12)C(C)C (stereo not drawn)	3	5	-2	-7	14	-6
CNS(=O)(=O)c1cccc(C(=O)OCC(=O)c2ccc[nH]2)c1	5	-10	-1	-17	-4	-7
C/C(CC(=O)Nc1ccc(N(C)C)cc1)=N\NC(=O)c1ccc(C(C)(C)C)cc1	8	-12	0	15	16	12
CCCCCCCn1c2c(c(=N)c3c1CCC3)CCCC2	61*	31	41*	48	44	68*
O=C(C[n+]1cc(-c2ccc(Cl)cc2)n2c1CCCCC2)c1ccccc1	-18	-58	-3	-48	-11	0
O=S(=O)(c1ccc(NC(=S)NN=C2CCCCC2)cc1)N1CCOCC1	-19	3	5	-5	-70	-6
SMILES	TWEAK Fn14 block	Peg3 prom inh	EBV LMP1 NFkB	TROY NFkB inh	Shn3 inh set2	TRPM1 prom inh
COCCNC(=O)C(c1c[nH]c2ccccc12)N(C(=O)c1snc(C(N)=O)c1N)c1cccc(OC)c1 (stereo not drawn)	8	5	1	0	-8	-1
CN(C#N)c1nc(Cl)nc(Nc2cccc(Cl)c2)n1	-8	99*	-4	-13	-26	8
OCCCn1c(C2CCCN2c2nc(-c3ccc(Cl)cc3)cs2)nc2cc(Cl)c(N3CCCCC3)cc21 (stereo not drawn)	7	72*	-15	-2	53	46
O=C(COc1cc2oc(=O)c3c(c2cc1Cl)CCCC3)NCC1CCC(C(=O)O)CC1 (stereo not drawn)	2	-5	0	-14	-13	5
Cc1ccc(-n2[nH]c(=O)c3cccnc32)cc1	8	-10	-5	-4	-5	9
Cn1c(Sc2ccc(Br)cc2)c(C=O)c2ccccc21	55*	37	10	.	20	11
O=S(=O)(/N=S1\CC=CCN1S(=O)(=O)c1ccccc1)c1ccccc1 (stereo not drawn)	18	0	-4	16	94*	-7
CCCCNc1c(-c2cccc(-c3ccc(OC)cc3)c2)nc2cc(C)ccn12	31	89*	9	29	87*	6
COc1cc2c(OC(C)=O)c3c(c(-c4ccc5c(c4)OCO5)c2cc1OC)C(=O)OC3	-103	78*	-75	-18	81	.
O=C(Nc1ccc(S(=O)(=O)N2CCOCC2)cc1)c1ccco1	2	1	-3	2	-22	-9
CCOC(=O)C1CCCN(c2ccc(NC(=O)c3snc4c(=O)[nH]c(C)nc34)cc2)C1 (stereo not drawn)	-28	28	-54	51*	15	29
COc1ccc2c(c1OC)C(=O)OC2N1C(=O)CC[C@H]1C(=O)Nc1ccc2c(c1)OCO2 (stereo partly drawn)	13	-31	-9	-21	-1	-3
Oc1ccc(C[C@H]2CNCCN2CCc2cccc3ccccc23)cc1	8	-3	1	5	9	-4
CCC1(c2ccc(C)cc2)NC(=O)N(C(C)C(=O)Nc2ccc(N3CCOCC3)cc2)C1=O (stereo not drawn)	4	-17	-13	-17	7	-6
CCc1ccc(CNC(=O)C2CCCN(c3nnc(C)c4c(C)n(-c5ccccc5)nc34)C2)cc1 (stereo not drawn)	19	-41	17	35	42	66*
CNS(=O)(=O)c1cccc(C(=O)OCC(=O)c2ccc3c(c2)OCCO3)c1	11	-10	43*	-24	-5	5
Cc1cccc(C)c1NC(=O)CSc1nc(C)c(CC(=O)c2ccc(Br)cc2)c(C)c1C#N	-47	60*	4	17	1	40
